Bioassay records: PubChem, National Center for Advancing Translational Sciences (NCATS)
The full list was thinned out, with hits kept by preference.
Pf Dd2 inh: qHTS Primary assay for Inhibitors of Plasmodium falciparum Dd2 growth in vitro; P. falciparum Dd2 growth, SYBR Green, 72 h; Potency, µM (series often up to 28.9 µM), for inactives: top-dose activity, negative = inhibition, hits mostly inhibitors; 4.3% of 120,000 active; active means well fitted inhibition curve with a large enough effect;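 further: plate controls were DMSO vehicle for no effect and reference drug for full effect; nearly all actives have a fitted effect of over 65% in size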
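Infected erythrocytes (Dd2, 0.3% parasitemia, 2.5% hematocrit final) are added to compound in RPMI-1640/Albumax II medium, grown 72 h at 37C in low oxygen, then lysed with saponin/Triton-X containing SYBR Green and read by fluorescence.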
* marks the source's active call; other numbers are inactive results; i = inactive; [ ] = another dose, or the depositor's remark. Potency means the concentration at half of the fitted maximal effect.

SMILES	Pf Dd2 inh
C=C[C@H]1CN2CC[C@H]1C[C@@H]2CNS(C)(=O)=O	-12.8%[44.1 µM]
CN1C(=O)[C@H]2CN(Cc3ccc(Br)cc3)C[C@H]2C1=O	18.8%
CC(C)c1nc2c(c(-c3ccc(O)cc3)n1)CN(CC1CC1)CC2	i
COCc1nc(CCNC(=O)C(C)c2ccccc2)no1 (stereo unspecified)	39.7%
CCOC(=O)c1sc(NC(=O)C2c3ccccc3Oc3ccccc32)c(C#N)c1C	-17.7%
O=C(CCn1ccnc1)N1CCC(c2nc(CCOc3ccc(F)cc3)no2)C1 (stereo unspecified)	i
C=C[C@H]1CN2CC[C@H]1C[C@@H]2CNC(=O)Nc1ccc(C(C)=O)cc1	-30.5%[44.1 µM]
Cc1ccc(C(=O)N2CCn3c(nnc3C3CCCNC3)C2)cc1 (stereo unspecified)	6.2%[44.1 µM]
CC(C)c1ccc(OCC(=O)NCC(c2ccc(Cl)cc2)N2CCOCC2)cc1 (stereo unspecified)	10µM*
COc1cccc(CNC(=O)c2ccc3c(c2)N(Cc2ccc(F)cc2Cl)C(=O)c2ccccc2S3)c1	11.2µM*
O=C(NCc1cccnc1)c1nc(-c2ccccc2)cc2[nH]ccc12	i
CC1=C(C(=O)OC(C)C)C(c2ccccc2Cl)N2C(CC(=O)N3CCCC3)=CSC2=N1 (stereo unspecified)	i
COc1ccc2cc1Nc1ccc(cc1)C[C@H](NCc1ccc(C)o1)C(=O)N(C)[C@H](C(=O)NCCC(C)C)C2	1µM*
CN1CCN(c2cc(=O)c3ccnc(Nc4ccc(F)c(Cl)c4)c3o2)CC1	-22.7%[44.1 µM]
CCOc1ccc2ccccc2c1C(C(=O)O)N1CCN(CC2CC2)CC1 (stereo unspecified)	-0.2%
NCC(=O)N1CCCC2(Cc3ccccc3CN2C(=O)Cc2cccc(Cl)c2)C1 (stereo unspecified)	12.6µM*
COc1ccc(-c2nc(CC3CCNC3)no2)cc1 (stereo unspecified)	9.1%
O=C(COc1ccc(Cl)cc1)Nc1ccc(-c2nnc3n2CCCC3)cc1	i
CCCN(C)c1nccnc1OC1CCN(C(=O)c2ccc(OC)cc2)C1 (stereo unspecified)	-68.0%
O=C(c1ccc2[nH]ccc2c1)N1CCN(C(=O)c2nnn3c2COC(c2ccccc2)C3)CC1 (stereo unspecified)	-10.9%
COCCNC(=O)C1COC2(CCN(C(=O)c3ccc(OC)cc3)CC2)N1C(=O)c1ccccc1 (stereo unspecified)	25.9%
CC(=O)N1CCC(Oc2ccc(Cl)cc2C(=O)N(C)CCN2CCOCC2)CC1	-11.5%
COc1ccc(C(=O)NC[C@H]2C[C@@H]3CCN2C[C@@H]3c2cc(-c3ccc(N(C)C)cc3)nc(C)n2)cc1	i
COCC(=O)NC1CCC12CCN(C(=O)CCC1CCCC1)CC2 (stereo unspecified)	-23.8%
CN1CCCCC(CC(=O)Nc2ccc(F)c(F)c2)C1=O (stereo unspecified)	6.1%
SMILES	Pf Dd2 inh
Cn1nccc1C(O)c1cc2n(n1)CCCN(c1nc3ccccc3s1)C2 (stereo unspecified)	-4.2%
CCOC(=O)c1cc(-c2ccccc2)n(CC(=O)Nc2cc(Cl)c(OC)cc2OC)c1C	i
Cc1noc(-c2ccc3c(c2)OCO3)c1C(=O)NCCSCc1ccccc1	-10.9%
Cc1cccc(C(=O)N2CC(c3nnc(-c4ccncc4)o3)C3(CCOCC3)C2)c1 (stereo unspecified)	-14.0%
C#C[C@H]1CN2CC[C@H]1C[C@@H]2CNS(=O)(=O)Cc1ccccc1	7.08µM*
O=C(Cc1ccsc1)N1CC(Oc2ccccc2-c2nc(-c3ccccc3)no2)C1	12.6µM*
CC(C)NC(=O)C[C@@H]1c2nc(NC(=O)N3CCOCC3)sc2C[C@@H]2[C@](C)(CO)[C@H](O)CC[C@]21C	-16.3%
C#CCN(C)C[C@H]1CN2CC[C@H]1C[C@@H]2CNS(=O)(=O)c1ccccc1	i
O=C(NCCCn1ccnc1)c1nc(-c2ccccc2)cc2[nH]ccc12	11.2µM*
O=C(c1cnccn1)N1CCC(Oc2ccccc2-c2nc(-c3ccccc3)no2)C1 (stereo unspecified)	-16.2%
COc1ccc(C(=O)N[C@@H]2CCC[C@@H]2C(=O)NC2CCCCCC2)cn1	-21.3%
CN1CC2(CCN(Cc3ccc(CCC(C)(C)O)cc3)CC2)OC1=O	-5.1%
O=C(COc1ccc(Cl)cc1)Nc1cccc(-c2nnc3n2CCCC3)c1	3.16µM*
Cc1cc(=O)n(CC(=O)Nc2cccc(Cl)c2C)c(N2CCOCC2)n1	0.8%
COc1cccc(N2CC(C(=O)NCCOc3ccccc3)NC2=O)c1 (stereo unspecified)	11.6%
O=C(c1ccc(F)cc1)N1CCCC(Cc2nc(C3CCOCC3)no2)C1 (stereo unspecified)	0.8%
Cc1cccc(Nc2nc(N)nc(CN3CC[C@@H](N)[C@H](O)C3)n2)c1	-1.1%
Cc1sc2c(c1C)c(=O)n(Cc1ccccc1)c(=O)n2CC(=O)N(C)c1ccccc1	29.1%
O=C(O)CC1C(=O)NCCN1C1CCCC1 (stereo unspecified)	-3.3%
Cn1ncc(N2CCC(C(=O)Nc3ccccc3CCc3ccccn3)C2)cc1=O (stereo unspecified)	-16.4%
C=C[C@H]1CN2CC[C@H]1C[C@@H]2CNCc1ccc(SC)cc1	7.08µM*
CN(C)C(=O)C1CN(C(=O)c2ccccc2Br)CC12CCOCC2 (stereo unspecified)	17.5%
N#Cc1ccc(C(=O)N2CCCCCCNC(=O)[C@@H]3C[C@@H](c4nc(Cc5ccccc5)no4)C[C@@H]32)cc1	11.2µM*
Cc1ccc(-n2ncc(C(=O)NCc3cccs3)c2C2CCN(C(=O)OC(C)(C)C)CC2)c(C)c1	11.2µM*
COc1ccc(Nc2ncnc3onc(-c4ccc(Cl)cc4)c23)cc1Cl	15.8%
SMILES	Pf Dd2 inh
CC(=O)N1CCC2(CC1)CN(C(=O)CN(C)C)Cc1ccccc1O2	43.1%
O=C(C1CCC1)N1CCC(N(C(=O)C2CC2)C2CCOCC2)CC1	57.3%
O=C(O)[C@@H]1CN(Cc2ccccc2)C[C@@H]1C(=O)N1CCN(c2ccccn2)CC1	-8.4%
Cc1cc(=O)n(CC(=O)Nc2ccc(Br)cc2F)c(N(C)Cc2ccccc2)n1	i
O=C(NCC(O)c1ccccc1C(F)(F)F)c1cccc(-n2cnnc2)c1 (stereo unspecified)	14.8%
Cc1ccccc1-n1nnnc1C(c1ccccc1)N(C)C(=O)c1cn[nH]n1 (stereo unspecified)	-16.3%
O=C1NCCCCCCN(C(=O)CN2CCCC2=O)[C@H]2C[C@H](c3nc(Cc4ccccc4)no3)C[C@@H]12	-29.3%
CCOc1ccc(CNC(=O)C2CCN(Cc3cc4ccccc4n3Cc3ccccc3C)CC2)cc1	i
Cc1cc(C)c2c(C)c(C(=O)N3CCC(c4nc5ccccc5s4)CC3)oc2c1	8.91µM*
Cc1ncsc1CN(C)C1CCc2nn(CC3CC3)c(=O)n2CC1 (stereo unspecified)	35.7%
CC(C)c1noc(C2CCCN(C(=O)Cc3cccc(F)c3)CCC(=O)NCC2)n1 (stereo unspecified)	-13.4%
CCOc1cc(=O)n2c(c1C(=O)Nc1cccc(C(F)(F)F)c1)CCCC2	0.1%
O=C(C1CC1)N1CCC(Cc2nncn2-c2ccccc2)C1 (stereo unspecified)	-10.5%
O=C1Nc2ccccc2CC12CCN2Cc1ccc(C(F)(F)F)cc1 (stereo unspecified)	i
O=C(Cn1ccn2nc(-c3ccc(F)cc3)c(CO)c2c1=O)Nc1cccc(F)c1	-21.8%
